Laboratory results reported in ChEMBL document CHEMBL3988442, “University of Dundee, Small-Polar-MMV Screening Library” (2021).
About 13,000 (27%) of roughly 48,000 compounds showed an effect of 50% or more. The list shows a part of the results.

What follows are molecules tested on Wolbachia pipientis (assay: Anti-Wolbachia Cell-Based Screen). Conditions: 5 µM.
Assay type: functional
Parameters: scale not given: in the data most compounds retested in dose-response had high values

Compared with `Cc1nc(C)c(C(=O)N2CCc3[nH]nc(COc4ccccc4)c3C2)s1`, `CCSCCC(=O)N1CCc2[nH]nc(COc3ccccc3)c2C1` is higher in “Percent Effect” value: 5.403% for the first, 89.78% for the second.

Compared with `O=C(CSCC1CC1)N1CCc2[nH]nc(COc3ccccc3)c2C1`, `O=C(CCn1cccc1)N1CCc2[nH]nc(COc3ccccc3)c2C1` is lower in “Percent Effect” value: 108.9% for the first, 87.66% for the second.

First: O=C1CC[C@@H](C(=O)N2CCc3[nH]nc(COc4cccc(Cl)c4)c3C2)N1
Second: O=C(N1CCOCC1)N1CCc2[nH]nc(COc3cccc(Cl)c3)c2C1
The “Percent Effect” value of the first is higher: 3.497% for the first, 2.718% for the second.

Compared with `O=C(O)C(F)(F)F.O=C(O)C(F)(F)F.c1ccc(OCc2n[nH]c3c2CN(CC2CC2)C3)nc1`, `O=C(O)C(F)(F)F.O=C(O)C(F)(F)F.O=C(O)c1cc2c(nc1-c1ccoc1)CCN(CC1CCOC1)CC2` (centres undefined) is higher in “Percent Effect” value: 5.634% for the first, 7.736% for the second.

First: COC(=O)CCC(=O)N1CCc2[nH]nc(-c3ccc(F)c(F)c3)c2C1
Second: O=C(Cn1cccn1)N1CCc2[nH]nc(-c3ccc4c(c3)OCO4)c2C1
The “Percent Effect” value of the first is higher: 3.026% for the first, 1.932% for the second.

First: CN(C)S(=O)(=O)N1C[C@@H]2CC[C@H](C1)N(Cc1cccc(C#N)c1)C2
Second: CSc1cccc(CN2CCC(CCC(=O)NC3CC3)CC2)c1
The “Percent Effect” value of the first is lower: -14.1% for the first, 0.2093% for the second.

First: CCc1nc(CNC(=O)C2CCC(=O)N(Cc3ccccc3F)C2)no1 (centres undefined)
Second: CC(=O)N1CCCC(C(=O)NCc2noc(Cc3ccccc3)n2)C1 (centres undefined)
The “Percent Effect” value of the first is lower: -29.1% for the first, 10.7% for the second.

Compared with `CCNc1ncc(C(=O)NCCc2csc(CSC)n2)cn1`, `CC[C@H](C)[C@H](N)C(=O)Nc1nc(-c2cnc(N(C)CCO)nc2)cs1` is higher in “Percent Effect” value: -1.673% for the first, 103.7% for the second.

First: COC(=O)C(C)(C)NC(=O)c1scnc1Cl
Second: CC(C)c1nc(CN(C)C(=O)CNC(N)=O)cs1
The “Percent Effect” value of the first is higher: 4.833% for the first, -43.04% for the second.

First: CC1(C)OCC2(CO1)CN(C(=O)c1ccccc1Br)C2
Second: O=C(c1coc2ccccc12)N1CCCC1
The “Percent Effect” value of the first is lower: -7.61% for the first, 2.375% for the second.

First: O=C1NCCCCC1NC(=O)C1(c2cccc(C(F)(F)F)c2)CC1 (centres undefined)
Second: CN(C)C1CN(C(=O)Nc2cccc(OC(F)F)c2)C1
The “Percent Effect” value of the first is lower: -27.01% for the first, -11.25% for the second.

Going from `CCC(Nc1nnnn1-c1ccccc1)C(=O)Nc1nc(C)cs1` (centres undefined) to `CC[C@H](C)[C@H](N)C(=O)Nc1nc(-c2cnc(N(C)C)nc2)cs1`, the “Percent Effect” value rises from 23.33% to 89.2%.

Going from `Cc1nc(-c2cccc(C(=O)N(C)CC(C)O)c2)cs1` (centres undefined) to `CC(C)c1nc(CN(C)C(=O)c2ccccc2C2CCNC2)cs1` (centres undefined), the “Percent Effect” value rises from -6.133% to 31.56%.

Compared with `Cc1cc(CN(C)C(=O)NC(C)Cc2ccc(O)cc2)no1` (centres undefined), `Cc1ccc(OCC(=O)Nc2cnccc2SCCCO)cc1C` is lower in “Percent Effect” value: 12.34% for the first, -7.18% for the second.

First: CN(Cc1ccccc1CN1CCCC1)C(=O)c1c[nH]c(=O)[nH]1
Second: Cc1nc(CN2CCC(CNC(=O)Nc3ccccc3)CC2)oc1C
The “Percent Effect” value of the first is higher: 14.99% for the first, -9.889% for the second.

Compared with `Cc1ccc(S(=O)(=O)N2CSCC2C(=O)N(C)C2CC2)cc1Cl` (centres undefined), `Cc1cc(C)c(C(=O)Nc2cccc(CN3CCC(CO)CC3)c2)o1` is higher in “Percent Effect” value: 4.535% for the first, 132.4% for the second.

First: NC(=O)C1CCN(Cc2cccc(NC(=O)c3ccsc3)c2)CC1
Second: N#Cc1ccccc1C(=O)Nc1cccc(CN2CCC(CO)CC2)c1
The “Percent Effect” value of the first is lower: -7.959% for the first, 103.3% for the second.

Going from `O=C(Nc1cccc(CN2CCC(CO)CC2)c1)c1cc(Cl)c[nH]1` to `Cc1nc(C)c(C(=O)Nc2cccc(CN3CCC(CO)CC3)c2)o1`, the “Percent Effect” value rises from 101.9% to 118.5%.

Compared with `CSc1cccc(CN2CCC(CCC(=O)Nc3ccccc3)CC2)c1`, `O=C(Nc1cccnc1)Nc1cccc(CN2CCC(O)CC2)c1` is lower in “Percent Effect” value: 5.512% for the first, -1.395% for the second.

First: CN(C)CCn1c(=O)oc2ccc(NC(=O)c3cc(Cl)c[nH]3)cc21
Second: Cc1ccccc1CN(CCN(C)C)C(=O)c1ccc2nccn2c1
The “Percent Effect” value of the first is higher: -2.174% for the first, -23.59% for the second.

First: COC(=O)C(O)C1CCN(Cc2cccc(-n3cccn3)c2)CC1 (centres undefined)
Second: CSCC(=O)Nc1ncn(Cc2cccc(Br)c2)n1
The “Percent Effect” value of the first is lower: 8.265% for the first, 13.99% for the second.

Going from `Cc1nc(C)n(Cc2cccc(NC(=O)NC(C)(CO)C3CC3)c2)n1` (centres undefined) to `CC(CO)(NC(=O)Nc1nncs1)C1CCCCC1` (centres undefined), the “Percent Effect” value falls from -1.537% to -9.276%.

Compared with `Cc1ncsc1CCN(C)Cc1ccc(Br)o1`, `CN(Cc1cc(C(C)(C)C)n[nH]1)C(=O)c1ccc2nccn2c1` is higher in “Percent Effect” value: 8.382% for the first, 54.27% for the second.

First: CCN(CC)C(=O)[C@@H]1C[C@@H](N)CN1C(=O)c1cc2c([nH]c1=O)CCC2
Second: CN1CCN(C[C@@H]2CN(C(=O)c3ccccc3C#N)C[C@@H]2CO)CC1
The “Percent Effect” value of the first is lower: -5.971% for the first, 6.523% for the second.

First: CCCS(=O)(=O)NCc1cccnc1OCc1ccccc1
Second: CCC(=O)N1CCCC(C(=O)NCc2noc(Cc3ccccc3)n2)C1 (centres undefined)
The “Percent Effect” value of the first is higher: 9.301% for the first, 1.423% for the second.

Compared with `COCCc1noc(CNC2CCSC2)n1` (centres undefined), `COCCc1noc(CNC(C)(CO)C2CCCCC2)n1` (centres undefined) is higher in “Percent Effect” value: 7.087% for the first, 130.3% for the second.

Going from `CC(CO)(NCc1noc(Cc2ccccc2)n1)C1CCCCC1` (centres undefined) to `CCc1nc(CNC(C)(CO)C2CCCCC2)no1` (centres undefined), the “Percent Effect” value rises from 91.55% to 105.4%.

Going from `CCc1nc(CNc2ccc(-c3nc(C4CC4)no3)cn2)no1` to `COCCc1noc(CNC(=O)C2CC(=O)N(C(C)(C)C)C2)n1` (centres undefined), the “Percent Effect” value falls from -0.6483% to -10.49%.

First: O=C(CCC(=O)N1CCC(Cc2ccc(CO)cc2)C1)c1ccccc1 (centres undefined)
Second: O=C(c1ccc2nccn2c1)N(CCO)Cc1ccccc1F
The “Percent Effect” value of the first is higher: -6.413% for the first, -19.18% for the second.

First: CCS(=O)(=O)N1CC[C@@H]2[C@H](COCC3CC3)CN(C)C(=O)[C@@H]2CC1
Second: CCCOC(=O)N1CCCC(c2nnc(CN3CCOCC3)n2C)C1 (centres undefined)
The “Percent Effect” value of the first is higher: 34.67% for the first, -3.793% for the second.

First: CN(Cc1cc(C(C)(C)C)n[nH]1)C(=O)c1cn2ccsc2n1
Second: CC(C)c1nc(CN(C)C(=O)c2cn3ccsc3n2)cs1
The “Percent Effect” value of the first is lower: 85.98% for the first, 97.44% for the second.

Going from `CN(Cc1cc(C(C)(C)C)n[nH]1)C(=O)c1ccccc1C1CCNC1` (centres undefined) to `CN(C)c1cc(N(C)Cc2cc(C(C)(C)C)n[nH]2)ncn1`, the “Percent Effect” value falls from 27.35% to 2.487%.
